# Laboratory results from PubChem BioAssay (NCI).
# About 83,000 compounds went through this panel and 20% of them were active in at least one assay; those are over-represented in the sample as a whole.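 96-well plates, one dose, 48 hours. Percent growth reported; active if below 10.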 Unmarked numbers belong to inactive results. Activity calls are given as the source filed them.
# Assays:
# Assay in all cases: NCI-60 one-dose screen, 48 h (100 = growth as untreated, 0 = no growth, -100 = all killed)
# Conditions in all cases: 10 µM unless noted
# DU-145 prostate = system: DU-145 prostate
# K-562 leukemia = system: K-562 leukemia
# MDA-MB-231 breast = system: MDA-MB-231 breast
# RXF 393 renal = system: RXF 393 renal
# SF-268 CNS = system: SF-268 CNS
# SF-295 CNS = system: SF-295 CNS
# SF-539 CNS = system: SF-539 CNS
# UACC-257 melanoma = system: UACC-257 melanoma
# M14 melanoma = system: M14 melanoma
# HCT-15 colon = system: HCT-15 colon
# HT29 colon = system: HT29 colon
# SNB-75 CNS = system: SNB-75 CNS
# SNB-19 CNS = system: SNB-19 CNS
# U251 CNS = system: U251 CNS
# PC-3 prostate = system: PC-3 prostate
# SK-MEL-5 melanoma = system: SK-MEL-5 melanoma
# UACC-62 melanoma = system: UACC-62 melanoma
# SK-MEL-28 melanoma = system: SK-MEL-28 melanoma
# LOX IMVI melanoma = system: LOX IMVI melanoma
Structure (SMILES),growth (DU-145 prostate) [%],growth (K-562 leukemia),growth (MDA-MB-231 breast),growth (RXF 393 renal),growth (SF-268 CNS),growth (SF-295 CNS),growth (SF-539 CNS),growth (UACC-257 melanoma),growth (M14 melanoma),growth (HCT-15 colon),growth (HT29 colon),growth (SNB-75 CNS),growth (SNB-19 CNS) [%],growth (U251 CNS),growth (PC-3 prostate),growth (SK-MEL-5 melanoma),growth (UACC-62 melanoma),growth (SK-MEL-28 melanoma),growth (LOX IMVI melanoma)
CC(=O)Oc1ccccc1C(=O)/C=C/c1cccc([N+](=O)[O-])c1,75,28.1%,85.2%,60.4%,62.6%,68.7%,80.8%,103%,96.4%,54.9%,48.8%,60.2%,81.1,54.3%,71.1%,89.3%,85.7%,95.6%,–
O=C(N/N=C\c1c(O)ccc2ccccc12)C1CC1,69.1,34%,38.5%,50.4%,42.3%,30%,33.2%,11.2%,39.9%,28.4%,69.6%,53.8%,54.9,–,45.8%,53.1%,25.2%,69.7%,–
COc1ccc(/C(=C\c2ccc3c(c2)OCO3)C(=O)Nc2nc3ccccc3s2)cc1OC,105,83.9%,109%,88.4%,83.2%,–,93.8%,105%,92.7%,90.1%,90.3%,94.3%,101,97.9%,92.1%,101%,97.8%,106%,102%
C/C(=N\Nc1cc(C)c2cc(C)ccc2n1)c1ccccn1,21,-40.8% (active),-89.1% (active),-88.2% (active),-4.43% (active),–,-92.4% (active),-73.5% (active),-82.9% (active),-16.5% (active),-99.3% (active),5.85% (active),20.6,-100% (active),15.2%,-98.9% (active),-54.4% (active),-93.3% (active),-86.4% (active)
COc1ccc(/C=C/C(=O)c2ccc([N+](=O)[O-])cc2)cc1,109,101%,94.5%,110%,106%,114%,104%,110%,106%,104%,95.3%,104%,96.9,–,92%,105%,88%,112%,–
O=C(NO)c1ccc(Cn2c(=O)n(-c3ccccc3)c(=O)c3ccccc32)cc1,21.9,3.42% (active),55.1%,-13.1% (active),43.9%,13.6%,-8.95% (active),–,2.72% (active),39.6%,41%,20.9%,33.4,-3.66% (active),-7.98% (active),16.5%,-24.6% (active),-1.55% (active),–
O=[N+]([O-])c1ccc(/C=N\Nc2ccccc2)cc1,97.1,25.2%,68.2%,107%,73.5%,55.3%,107%,97.2%,31.6%,65.5%,96.8%,81.8%,104,72%,69%,–,3.85% (active),97.5%,–
Cc1cc(C)nc(NC(N)=NCCc2ccccc2)n1,42.6,–,51.6%,51.4%,39.5%,–,36.7%,30.2%,31.8%,55%,13.5%,23.7%,46.8,31.6%,37.7%,22%,38%,33.8%,–
Cn1cc(-c2csc(-c3c[nH]c4ccccc34)n2)c2cccnc21,16.5,18.9%,48.3%,12.6%,45.4%,6.62% (active),-1.15% (active),64.6%,23.8%,25.6%,10.2%,-5.48% (active),47.2,27.2%,22.1%,11.1%,44.7%,53.9%,–
